{"source": "PubChem BioAssay (NCI)", "note": "About 79,000 compounds went through this panel and 15% of them were active in at least one assay; those are over-represented in the sample as a whole. Unmarked numbers belong to inactive results. Calls of active or inactive are those of the source. Cut-off read from the data, not from the text of the source: active = growth inhibition above about 70%; inactive = the rest. Where a SMILES comes first, the peptide text is derived from it. [ ]: non-standard residue; d: D form. ξ: configuration not given here. ξPhe(4-N(CH2CH2Cl)2) = NC(Cc1ccc(N(CCCl)CCCl)cc1)C(=O)O"}
{"assay": "NCI Yeast Anticancer Drug Screen. Data for the rad50 strain (AID 155);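 note: 0% = growth of vehicle-only cultures of the same strain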", "settings": "S. cerevisiae rad50 strain growth inhibition; at 50.0 µM; stronger effect = higher value", "outline": "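Readout: growth inhibition relative to vehicle-treated cultures. Compound exposure was carried out in a genetically defined yeast strain deficient in DNA damage repair.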"}
{"smiles": "CCCCCCCCCCCCN(C)C", "growth inhibition": "45.4%"}
{"smiles": "Nc1nc(N)c(N=Nc2ccc([As](=O)(O)O)c(O)c2)c(N)n1", "growth inhibition": "-4%"}
{"smiles": "O=C(O)CCCC(=O)CCCC(=O)O.[Pb]", "growth inhibition": "-20%"}
{"smiles": "C=Cn1nnc(N)n1", "growth inhibition": "-4.9%"}
{"smiles": "CN(C)NP(=O)(c1ccccc1)c1ccccc1", "growth inhibition": "0.05%"}
{"smiles": "CCCC(=O)[O-].N.N.N.N.N.[Co+3].[O-][Cl+3]([O-])([O-])[O-]", "growth inhibition": "-23.8%"}
{"smiles": "CC(=O)Nc1cc([As](=O)(O)O)ccc1O", "growth inhibition": "31.6%"}
{"smiles": "CC(C)CNC12CN3CN(CN(C3)C1)C2", "growth inhibition": "-9.25%"}
{"smiles": "Oc1ccccc1C=NCCN=Cc1ccccc1O", "growth inhibition": "-15.2%"}
{"smiles": "CN1CCCC(O)(C(=O)c2ccccc2)C1", "note": "(stereo not given)", "growth inhibition": "4.15%"}
{"smiles": "COC(C)C(O)(C(=O)OCC1=CCN2CCC(O)C12)C(C)(C)O", "note": "(stereo not given)", "growth inhibition": "1.25%"}
{"smiles": "O=C/C=C/c1ccco1", "growth inhibition": "17.4%"}
{"smiles": "O=C(Nc1cccc(S(=O)(=O)F)c1)/C(=C/c1ccc([N+](=O)[O-])cc1)c1ccccc1", "growth inhibition": "88.5% (active)"}
{"smiles": "O=C1NC(=S)NC(=O)C1=Cc1ccccc1O", "growth inhibition": "-2.15%"}
{"smiles": "[Fe+2].[c-]1[c-][c-][cH-][c-]1.[c-]1[c-][c-][cH-][c-]1.c1cc[c]([Pb]([c]2ccccc2)[c]2ccccc2)cc1", "growth inhibition": "66.5%"}
{"smiles": "CN(C)P(=O)(N(C)C)N(C)C", "note": "(tested in a mixture with another compound)", "growth inhibition": "8.45%"}
{"smiles": "CC(C)=CCC1=C(OOC2=C(CC=C(C)C)C(=O)c3ccccc3C2=O)C(=O)c2ccccc2C1=O", "growth inhibition": "36.8%"}
{"smiles": "Cc1cc(C)c(O)c(CN2CCCCC2)c1", "growth inhibition": "4.35%"}
{"smiles": "O=[N+]([O-])c1ccc(O)c(C=NCCN=Cc2cc([N+](=O)[O-])ccc2O)c1.[Ni+2]", "growth inhibition": "-30.6%"}
{"smiles": "[CH-]=C([CH2-])C.[Ni][Br].c1ccc([PH+](c2ccccc2)c2ccccc2)cc1", "growth inhibition": "35.5%"}
{"smiles": "NCc1c[nH]c2ccccc12", "growth inhibition": "-25.1%"}
{"smiles": "CN1CCCC1c1ccc[n+](C)c1", "note": "(stereo not given)", "growth inhibition": "-2.95%"}
{"smiles": "CC(O)CN(CCN(CC(C)O)CC(C)O)CC(C)O.[Cl-].[Zn+2]", "note": "(stereo not given)", "growth inhibition": "14.9%"}
{"smiles": "CCOC(=O)C(Cc1ccc(N(CCCl)CCCl)cc1)NC(=O)C(Cc1ccccc1)NC(=O)C(NC(=O)CNC(=O)C1CCCN1)C(C)C", "note": "(stereo not given) (H-PGVF[ξPhe(4-N(CH2CH2Cl)2)]-OEt; configuration not given here)", "growth inhibition": "-4.6%"}
{"smiles": "CC12CCC3C(CCC4CC(Cl)CCC43C)C1CCC2=O", "note": "(stereo not given)", "growth inhibition": "9.95%"}
{"smiles": "ClC12OOC(c3ccccc3)(O1)C(c1ccccc1)c1ccccc12", "note": "(stereo not given)", "growth inhibition": "14.2%"}
{"smiles": "[CH3][Sn]([CH3])([n]1cnc(N)nc1=O)[n]1cnc(N)nc1=O", "growth inhibition": "4.75%"}
{"smiles": "CC(Cl)CN(CC(C)Cl)c1ccc2c(c1)Cc1ccccc1-2", "note": "(stereo not given)", "growth inhibition": "-20.8%"}
{"smiles": "N#CCCc1ccccc1", "growth inhibition": "-2.25%"}
{"smiles": "C#CCn1c(I)cc2c(c1=O)COC(=O)[C@]2(O)CC", "growth inhibition": "0.95%"}
{"smiles": "c1ccc([Se+](c2ccccc2)c2ccccc2)cc1", "growth inhibition": "16.8%"}
{"smiles": "COc1ccc2c(c[n+](C)c3c4cc5c(cc4ccc23)OCO5)c1OC", "growth inhibition": "0.2%"}
{"smiles": "CC1CCCCN1", "note": "(stereo not given)", "growth inhibition": "5.35%"}
{"smiles": "CCN(CC)CCn1c(=O)n(C)c2ccccc21", "growth inhibition": "2.75%"}
{"smiles": "c1ccc2c3c(ccc2c1)NC1CCCN1C3", "note": "(stereo not given)", "growth inhibition": "21.8%"}
{"smiles": "CC(C)C1(Cc2ccccc2)C(=O)NC(=S)NC1=O", "growth inhibition": "-2.05%"}
{"smiles": "CS(=N)(=O)CCC(N)P(=O)(O)O", "note": "(stereo not given)", "growth inhibition": "-29.8%"}
{"smiles": "O=C1c2ccccc2C2(O)C3C=CCCN3CN12", "note": "(stereo not given)", "growth inhibition": "2.65%"}
{"smiles": "CN1C(=O)N(C)C(O)C(Cl)(Cl)C1=O", "note": "(stereo not given)", "growth inhibition": "-4.75%"}
{"smiles": "O=Cc1ccccc1O.O=Cc1ccccc1O.[Cu]", "growth inhibition": "86.2% (active)"}
{"assay": "NCI Yeast Anticancer Drug Screen. Data for the mec2-1 strain (AID 157)", "settings": "S. cerevisiae mec2-1 strain, at 50.0 µM, stronger effect = higher value", "outline": "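Compounds were applied to mec2-1 yeast cells. Their growth was then compared with that of vehicle-treated cultures to give growth inhibition.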"}
{"smiles": "CCCCCCCCCCCCN(C)C", "growth inhibition": "28.7%"}
{"smiles": "Nc1nc(N)c(N=Nc2ccc([As](=O)(O)O)c(O)c2)c(N)n1", "growth inhibition": "-6.9%"}
{"smiles": "O=C(O)CCCC(=O)CCCC(=O)O.[Pb]", "growth inhibition": "-27.3%"}
{"smiles": "C=Cn1nnc(N)n1", "growth inhibition": "-0.45%"}
{"smiles": "CN(C)NP(=O)(c1ccccc1)c1ccccc1", "growth inhibition": "-3.05%"}
{"smiles": "CCCC(=O)[O-].N.N.N.N.N.[Co+3].[O-][Cl+3]([O-])([O-])[O-]", "growth inhibition": "-2.3%"}
{"smiles": "CC(=O)Nc1cc([As](=O)(O)O)ccc1O", "growth inhibition": "14.3%"}
{"smiles": "CC(C)CNC12CN3CN(CN(C3)C1)C2", "growth inhibition": "-11.2%"}
{"smiles": "Oc1ccccc1C=NCCN=Cc1ccccc1O", "growth inhibition": "-11.6%"}
{"smiles": "CN1CCCC(O)(C(=O)c2ccccc2)C1", "note": "(stereo not given)", "growth inhibition": "-15.2%"}
{"smiles": "COC(C)C(O)(C(=O)OCC1=CCN2CCC(O)C12)C(C)(C)O", "note": "(stereo not given)", "growth inhibition": "-5.35%"}
{"smiles": "O=C/C=C/c1ccco1", "growth inhibition": "-14.3%"}
{"smiles": "O=C(Nc1cccc(S(=O)(=O)F)c1)/C(=C/c1ccc([N+](=O)[O-])cc1)c1ccccc1", "growth inhibition": "86% (active)"}
{"smiles": "O=C1NC(=S)NC(=O)C1=Cc1ccccc1O", "growth inhibition": "-16.9%"}
{"smiles": "[Fe+2].[c-]1[c-][c-][cH-][c-]1.[c-]1[c-][c-][cH-][c-]1.c1cc[c]([Pb]([c]2ccccc2)[c]2ccccc2)cc1", "growth inhibition": "85% (active)"}
{"smiles": "CN(C)P(=O)(N(C)C)N(C)C", "note": "(tested in a mixture with another compound)", "growth inhibition": "-7%"}
{"smiles": "CC(C)=CCC1=C(OOC2=C(CC=C(C)C)C(=O)c3ccccc3C2=O)C(=O)c2ccccc2C1=O", "growth inhibition": "23.8%"}
{"smiles": "Cc1cc(C)c(O)c(CN2CCCCC2)c1", "growth inhibition": "13.1%"}
{"smiles": "O=[N+]([O-])c1ccc(O)c(C=NCCN=Cc2cc([N+](=O)[O-])ccc2O)c1.[Ni+2]", "growth inhibition": "5.8%"}
{"smiles": "[CH-]=C([CH2-])C.[Ni][Br].c1ccc([PH+](c2ccccc2)c2ccccc2)cc1", "growth inhibition": "2.9%"}
{"smiles": "NCc1c[nH]c2ccccc12", "growth inhibition": "4.8%"}
{"smiles": "CN1CCCC1c1ccc[n+](C)c1", "note": "(stereo not given)", "growth inhibition": "1.85%"}
{"smiles": "CC(O)CN(CCN(CC(C)O)CC(C)O)CC(C)O.[Cl-].[Zn+2]", "note": "(stereo not given)", "growth inhibition": "9.25%"}
{"smiles": "CCOC(=O)C(Cc1ccc(N(CCCl)CCCl)cc1)NC(=O)C(Cc1ccccc1)NC(=O)C(NC(=O)CNC(=O)C1CCCN1)C(C)C", "note": "(stereo not given) (H-PGVF[ξPhe(4-N(CH2CH2Cl)2)]-OEt; configuration not given here)", "growth inhibition": "11.8%"}
{"smiles": "CC12CCC3C(CCC4CC(Cl)CCC43C)C1CCC2=O", "note": "(stereo not given)", "growth inhibition": "8.5%"}
{"smiles": "ClC12OOC(c3ccccc3)(O1)C(c1ccccc1)c1ccccc12", "note": "(stereo not given)", "growth inhibition": "24.1%"}
{"smiles": "[CH3][Sn]([CH3])([n]1cnc(N)nc1=O)[n]1cnc(N)nc1=O", "growth inhibition": "0%"}
{"smiles": "CC(Cl)CN(CC(C)Cl)c1ccc2c(c1)Cc1ccccc1-2", "note": "(stereo not given)", "growth inhibition": "-10.1%"}
{"smiles": "N#CCCc1ccccc1", "growth inhibition": "-7.95%"}
{"smiles": "C#CCn1c(I)cc2c(c1=O)COC(=O)[C@]2(O)CC", "growth inhibition": "-3.3%"}
{"smiles": "c1ccc([Se+](c2ccccc2)c2ccccc2)cc1", "growth inhibition": "-46.5%"}
{"smiles": "COc1ccc2c(c[n+](C)c3c4cc5c(cc4ccc23)OCO5)c1OC", "growth inhibition": "-6.25%"}
{"smiles": "CC1CCCCN1", "note": "(stereo not given)", "growth inhibition": "-1%"}
{"smiles": "CCN(CC)CCn1c(=O)n(C)c2ccccc21", "growth inhibition": "-18.7%"}
{"smiles": "c1ccc2c3c(ccc2c1)NC1CCCN1C3", "note": "(stereo not given)", "growth inhibition": "6.65%"}
{"smiles": "CC(C)C1(Cc2ccccc2)C(=O)NC(=S)NC1=O", "growth inhibition": "-0.8%"}
{"smiles": "CS(=N)(=O)CCC(N)P(=O)(O)O", "note": "(stereo not given)", "growth inhibition": "-37.6%"}
{"smiles": "O=C1c2ccccc2C2(O)C3C=CCCN3CN12", "note": "(stereo not given)", "growth inhibition": "9.1%"}
{"smiles": "CN1C(=O)N(C)C(O)C(Cl)(Cl)C1=O", "note": "(stereo not given)", "growth inhibition": "10.1%"}
{"smiles": "O=Cc1ccccc1O.O=Cc1ccccc1O.[Cu]", "growth inhibition": "72.8% (active)"}
